Activity calls are given as the source filed them. No stated cut-off is given here; in the data, active means inhibition above about 31%; inactive means the rest.

One may read the inhibition as the relative decrease from the control value, in per cent.

Sequence of N-formyl peptide receptor 2 (Homo sapiens) (P25090 whole entry, looked up): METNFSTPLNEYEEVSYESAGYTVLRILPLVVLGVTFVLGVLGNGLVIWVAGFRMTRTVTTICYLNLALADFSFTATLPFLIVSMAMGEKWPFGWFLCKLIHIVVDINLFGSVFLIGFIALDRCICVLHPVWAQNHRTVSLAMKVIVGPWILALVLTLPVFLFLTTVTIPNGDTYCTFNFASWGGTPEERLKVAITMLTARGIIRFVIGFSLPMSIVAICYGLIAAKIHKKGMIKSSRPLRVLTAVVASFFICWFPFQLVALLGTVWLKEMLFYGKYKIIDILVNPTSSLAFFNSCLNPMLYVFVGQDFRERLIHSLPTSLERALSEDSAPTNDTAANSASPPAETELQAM

This assay has as its target N-formyl peptide receptor 2 (Homo sapiens) (UniProt P25090). The assay can be described thus: human FPR2 ligand displacement single-point screen – cell-based, flow cytometry, single concentration (AID 765). The settings on record: FPRL1-expressing cells, fluorescent ligand binding inhibition, hits give high values; at 5.1 µM unless noted. (In general: Flow cytometry measures light scatter and fluorescence of single cells or particles in a stream.)
For the molecule `O=C(O)CCC(=O)N1CCN(c2nc(-c3ccccc3)c3ccccc3n2)CC1`, the inhibition is -3.2% [at 5.7 µM] (inactive).
The result for `FC(F)(F)c1nc(N2CCN(Cc3ccccc3)CC2)nc2c1CCCCC2` reads 11.8% [at 5.7 µM] (inactive); that for `O=C(O)CCC(=O)N1CCN(c2nc(-c3ccccc3)c3cc([N+](=O)[O-])ccc3n2)CC1`, 3.6% (inactive).
In the case of `COc1ccccc1-c1cc(C(F)(F)F)nc(N2CCN(c3ccccc3OC)CC2)n1`, the inhibition was -2.8% [at 5 µM] (inactive).
The value for `CCC(=O)Nc1cc(-c2cn3cccnc3n2)ccc1OC` was 41.3% [at 7.5 µM] (active); that for `FC(F)(F)c1cc(-c2ccco2)nc(N2CCN(C(c3ccccc3)c3ccccc3)CC2)n1` was -10.5% [at 4.8 µM] (inactive); that for `COc1ccc(-c2cn3cccnc3n2)cc1NC(=O)c1ccccc1Br` was 3.2% [at 5.3 µM] (inactive).
With `FC(F)(F)c1cc(-c2cccs2)nc(N2CCN(C(c3ccccc3)c3ccccc3)CC2)n1`, the inhibition was -11% [at 4.6 µM] (inactive).
Consider `COc1ccc(-c2nc(N3CCN(C)CC3)[nH]c(=O)c2C#N)cc1`, for which the inhibition was -9.7% [at 6.8 µM] (inactive).
As to `O=C(c1ccccc1Cl)N1CCN(c2nc(-c3ccccc3)c3cc(Cl)ccc3n2)CC1`, the inhibition is 4.5% [at 4.8 µM] (inactive).
The value for `CCC(CC)C(=O)Nc1cc(-c2cn3cccnc3n2)ccc1OC` was 11.5% [at 6.6 µM] (inactive); that for `COc1ccc(-c2cn3cccnc3n2)cc1NC(=O)Cc1ccccc1` was 31.2% [at 6.2 µM] (active); that for `Clc1cccc(-c2nc(N3CCN(c4ccccc4)CC3)nc3c2COc2ccccc2-3)c1` was -0.8% [at 4.9 µM] (inactive).

The record behind these values is PubChem BioAssay AID765 (NMMLSC, 2007).
